Some of the results follow. Calls of active or inactive are those of the source.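 How the source made its calls: active means proliferation increase above 40% at any of the four tested concentrations; inactive means the rest.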
assay: inducers of beta-cell proliferation in MIN6, confirmation, MIN6 cells, mouse (AID 463095); conditions: ATPlite luminescence, 48 h, cells kept in 0.2% serum, scaled between 0.2% and 10% serum; series mostly up to 50 µM; proliferation increase: at the top concentration

Proliferation increase, inactive:
COc1ccccc1OCc1ccc(C(=O)N2CCN(C)CC2)o1 -0.1%, COc1cccc(CNC(=O)C2CCCN(c3ncnc4c3nc3n4CCCCC3)C2)c1 (stereo unspecified) -4.3%, Cn1cc(CN2CCC(C(O)CCc3ccccc3)CC2)c(-c2ccccc2F)n1 (stereo unspecified) -5.9%, O=S(=O)(NCCOc1cccc2cccnc12)c1ccc(F)cc1 0.3%, CC/C(=N/Nc1ccccc1)c1cnnc(SC)n1 -0.4%, CC(=O)c1ccc(S(=O)(=O)NCc2nnnn2-c2ccccc2)cc1 -2.8%, CCOC(=O)C1=C(CC)OC(N)=C(C#N)C1c1ccc(F)cc1F (stereo unspecified) -1.9%, CC1(C)C2CC=C(/C=N/NC(=O)C3CC3)C1C2 (stereo unspecified) -2.2%, COc1cccc(CNC(=O)CCC2CCCN(C(=O)c3ccoc3C)C2)c1 (stereo unspecified) -6.4%, CCn1c(=O)n(CC)c2cc(N3CCCC3)c(NC(=O)c3ccccc3Br)cc21 -6.1%, CCOc1ccccc1NC(=O)Nc1cc(OC)ccc1OC -1.2%, O=C1c2ccccc2S(=O)(=O)c2cc(N3CCN(c4ccccn4)CC3)ccc21 2.2%, COc1ccc(CCC(=O)c2ccc(OC)cc2)cc1 -4%, CC(=O)c1cccc(NC(=O)COc2ccc(S(=O)(=O)N3CCOCC3)cc2)c1 -1.5%, COc1ccc(CCn2c(=N)c(C(=O)NCc3ccco3)cc3c(=O)n4cccc(C)c4nc32)cc1 -6.4%, Cc1cc(NC(=O)c2ccco2)c(=O)n(Cc2c(F)cccc2Cl)c1 1%, Fc1ccc(CNCc2ccc(Br)cc2)cc1 -3.9%, Cc1ccccc1NC(=S)NNC(=O)c1cccc(Br)c1 -5.1%, Cn1nc(-c2ccccc2)c2cc([N+](=O)[O-])ccc21 1.7%, COC(=O)Nc1sc2nc(C)cc(C)c2c1-n1cccc1 -0.5%, O=C(Nc1ccc(F)cc1)C1CCCN(S(=O)(=O)c2ccc(-n3cnnn3)cc2)C1 (stereo unspecified) -1.4%
